Results reported in PubChem BioAssay (NCATS).
Results filed as inconclusive are left out. Activity calls are given as the source filed them. Calls come from the whole dose curve; as a rule, active = well fitted inhibition curve with a large enough effect; inconclusive = small, poorly fitted or top-dose-only effect; inactive = flat fitted curve, though single readings scatter. Peptide text beside a SMILES is read from it.

Assays:
Assay in all cases: qHTS profiling for inhibitors of Plasmodium falciparum proliferation (AID 504749); note: nearly all actives have a fitted effect of over 60% in size
Conditions in all cases: P. falciparum in erythrocytes, SYBR Green DNA, 72 h; series mostly up to 28.7 µM
CP265 = test system: CP265
Outline: (§1)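 Each compound contacts P. falciparum-infected red blood cells for 72 h at 37 C; lysis buffer (Tris, EDTA, saponin, Triton X, SYBR Green I) is added and fluorescence measured next morning; values normalized to controls.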

CP266 = test system: CP266
Outline: as §1

CP268 = test system: CP268
Outline: as §1

CP269 = test system: CP269
Outline: as §1

CP286 = test system: CP286
Outline: as §1

CP291 = test system: CP291
Outline: as §1

CP297 = test system: CP297
Outline: as §1

CP305 = test system: CP305
Outline: as §1

CP315 = test system: CP315
Outline: as §1

CP325 = test system: CP325
Outline: as §1

Measured: Potency
Potency is the fitted concentration of half-maximal effect.

CN(C)CCc1c[nH]c2ccc(Cn3cncn3)cc12
inactive: CP265 | CP266 | CP268 | CP269 | CP286 | CP291 | CP297 | CP305 | CP315 | CP325

Oc1ccc(OCc2ccccc2)cc1
inactive: CP265 | CP266 | CP268 | CP269 | CP286 | CP291 | CP297 | CP315 | CP325

CCCOc1ccc2nc(NC(=O)OC)[nH]c2c1
inactive: CP265 | CP266 | CP268 | CP269 | CP286 | CP291 | CP297 | CP305 | CP315 | CP325

CN(C)C(=O)COC(=O)Cc1ccc(OC(=O)c2ccc(N=C(N)N)cc2)cc1
inactive: CP265 | CP266 | CP268 | CP269 | CP286 | CP291 | CP297 | CP305 | CP315 | CP325

O=C(O)c1cccc(-c2noc(-c3ccccc3F)n2)c1
inactive: CP265 | CP266 | CP268 | CP269 | CP286 | CP291 | CP297 | CP305 | CP315 | CP325

CC1=C(C)C(=O)C(C(CCCCCC(=O)O)c2ccccc2)=C(C)C1=O (configuration not stated)
inactive: CP265 | CP266 | CP268 | CP269 | CP286 | CP291 | CP305 | CP325

CC(C)[C@H](N)C(=O)OCCOCn1cnc2c(=O)[nH]c(N)nc21
inactive: CP265 | CP266 | CP268 | CP269 | CP286 | CP291 | CP297 | CP305 | CP315 | CP325

C=CCc1cc(OC)c(O)c(C(=O)NCCO)c1
inactive: CP265 | CP266 | CP268 | CP269 | CP286 | CP297 | CP305 | CP315 | CP325

O=C(CS(=O)Cc1ccco1)NCC=CCOc1cc(CN2CCCCC2)ccn1 (configuration not stated)
inactive: CP265 | CP266 | CP268 | CP269 | CP286 | CP291 | CP305 | CP315 | CP325

O=C(O)c1cc(=O)c2c(OCC(O)COc3cccc4oc(C(=O)O)cc(=O)c34)cccc2o1
inactive: CP265 | CP266 | CP268 | CP269 | CP286 | CP291 | CP297 | CP305 | CP315 | CP325

c1ccc2[nH]c(-c3cscn3)nc2c1
inactive: CP265 | CP266 | CP268 | CP269 | CP286 | CP291 | CP305 | CP315 | CP325

CC1(C)NC(=O)N(c2ccc([N+](=O)[O-])c(C(F)(F)F)c2)C1=O
inactive: CP265 | CP266 | CP268 | CP269 | CP286 | CP291 | CP297 | CP305 | CP315 | CP325

O=P(O)(O)C(O)(Cn1ccnc1)P(=O)(O)O
inactive: CP265 | CP266 | CP268 | CP269 | CP286 | CP291 | CP297 | CP305 | CP315 | CP325

CCCCc1ccc2nc(NC(=O)OC)[nH]c2c1
inactive: CP265 | CP266 | CP268 | CP269 | CP286 | CP291 | CP297 | CP305 | CP315 | CP325

C[C@H](Cn1cnc2c(N)ncnc21)OCP(=O)(O)O
inactive: CP265 | CP266 | CP268 | CP269 | CP286 | CP291 | CP297 | CP305 | CP315 | CP325

CCc1nc(N)nc(N)c1-c1ccc(Cl)cc1
inactive: CP265 | CP266 | CP268 | CP269 | CP286 | CP291 | CP305 | CP315 | CP325

O=C1c2ccccc2-c2n[nH]c3cccc1c23
inactive: CP265 | CP266 | CP268 | CP269 | CP286 | CP291 | CP297 | CP305 | CP315 | CP325

COc1cc2c(cc1OC)C1CC(=O)C(CC(C)C)CN1CC2 (configuration not stated)
inactive: CP265 | CP266 | CP268 | CP269 | CP286 | CP291 | CP297 | CP305 | CP315 | CP325

Cc1cc2cc3c(C)cc(=O)oc3c(C)c2o1
inactive: CP265 | CP266 | CP268 | CP269 | CP286 | CP291 | CP297 | CP305 | CP315 | CP325

COC(=O)[C@H](Cc1ccccc1)NC(=O)[C@@H](N)CC(=O)O (H-Asp-Phe-OMe)
inactive: CP265 | CP266 | CP268 | CP269 | CP286 | CP291 | CP297 | CP305 | CP315 | CP325

CNC[C@@H](O)[C@@H](O)[C@H](O)[C@H](O)CO
inactive: CP265 | CP268 | CP269 | CP286 | CP291 | CP297 | CP305 | CP315

CCN(CCO)CCCC(C)Nc1ccnc2cc(Cl)ccc12 (configuration not stated)
inactive: CP265 | CP266 | CP268 | CP269 | CP305 | CP315 | CP325

Clc1ccc(C(Cn2ccnc2)OCc2ccsc2Cl)c(Cl)c1 (configuration not stated)
active: CP265 7.94 µM | CP268 12 µM | CP269 6.75 µM | CP286 7.08 µM | CP291 12 µM | CP297 3.79 µM | CP305 12 µM | CP315 15.1 µM | CP325 12 µM

CCCCC(CC)COC(=O)C(C#N)=C(c1ccccc1)c1ccccc1 (configuration not stated)
inactive: CP268 | CP269 | CP305 | CP315 | CP325

CC[C@]1(O)C[C@H]2CN(CCc3c([nH]c4ccccc34)[C@@](C(=O)OC)(c3cc4c(cc3OC)N(C=O)[C@H]3[C@@](O)(C(=O)OC)[C@H](OC(C)=O)[C@]5(CC)C=CCN6CC[C@]43[C@@H]65)C2)C1
active: CP286 0.0708 µM | CP291 3.38 µM | CP297 3.01 µM

CN(c1nccc(=O)[nH]1)C1CCN(c2nc3ccccc3n2Cc2ccc(F)cc2)CC1
inactive: CP265 | CP268 | CP286 | CP291 | CP305

Cc1cc(=O)c2c(O)c3c(O)cc(=O)c4c3c3c(cc(O)c1c23)C(C)(C)C=4O
active: CP265 1.58 µM | CP269 2.69 µM | CP286 1.58 µM | CP291 2.69 µM | CP305 3.38 µM

Cc1ccc(NC(=O)c2ccc(CN3CCN(C)CC3)cc2)cc1Nc1nccc(-c2cccnc2)n1
active: CP269 15.1 µM | CP286 11.2 µM

Cc1cc(=O)oc2cc(O)ccc12
inactive: CP266 | CP268 | CP269 | CP291 | CP305 | CP315 | CP325

Nc1nc(Cl)nc2c1ncn2[C@H]1C[C@H](O)[C@@H](CO)O1
inactive: CP265 | CP286

COc1ccc(C2(C#N)CCC(C(=O)O)CC2)cc1OC1CCCC1 (configuration not stated)
inactive: CP265 | CP268 | CP269 | CP286 | CP291 | CP297 | CP305 | CP315 | CP325

COCCCOc1ccnc(CS(=O)c2nc3ccccc3[nH]2)c1C (configuration not stated)
inactive: CP265 | CP266 | CP268 | CP286 | CP291 | CP305 | CP315 | CP325

O=C1CCc2ccc(OCCCCN3CCN(c4cccc(Cl)c4Cl)CC3)cc2N1
inactive: CP265 | CP266 | CP268 | CP269 | CP291 | CP297 | CP305 | CP315 | CP325

C=C(c1ccc(C(=O)O)cc1)c1cc2c(cc1C)C(C)(C)CCC2(C)C
inactive: CP265 | CP266 | CP268 | CP269 | CP291 | CP297 | CP305 | CP315 | CP325

Cc1nc(Nc2ncc(C(=O)Nc3c(C)cccc3Cl)s2)cc(N2CCN(CCO)CC2)n1
inactive: CP265 | CP268 | CP291 | CP305 | CP315 | CP325

O=C(NCCO[N+](=O)[O-])c1cccnc1
inactive: CP265 | CP268 | CP269 | CP286 | CP291 | CP297 | CP305 | CP315 | CP325

Cc1cc(C2CCCCC2)n(O)c(=O)c1
active: CP269 5.73 µM | CP297 7.21 µM | CP305 5.73 µM | CP315 2.28 µM | CP325 5.73 µM

Cc1cccc(C)c1OCC(=O)N[C@@H](Cc1ccccc1)[C@@H](O)C[C@H](Cc1ccccc1)NC(=O)[C@H](C(C)C)N1CCCNC1=O
active: CP265 5.01 µM | CP268 9.53 µM | CP269 6.75 µM | CP286 7.08 µM | CP291 13.5 µM | CP297 4.26 µM | CP305 13.5 µM | CP315 6.75 µM | CP325 13.5 µM

CN1CCC(=C2c3ccccc3CCc3sccc32)CC1
inactive: CP297 | CP315

Cc1c(C(=O)NN2CCCCC2)nn(-c2ccc(Cl)cc2Cl)c1-c1ccc(Cl)cc1
active: CP265 11.2 µM | CP297 19 µM

O=C(O)c1cn(-c2ccc(F)cc2)c2cc(N3CCNCC3)c(F)cc2c1=O
inactive: CP266

CC(C)c1ccc2oc3nc(N)c(C(=O)O)cc3c(=O)c2c1
inactive: CP265 | CP268 | CP269 | CP286 | CP291 | CP297 | CP305 | CP315 | CP325

NNc1nncc2ccccc12
inactive: CP266 | CP291 | CP297 | CP315

COc1ccc2cc([C@H](C)C(=O)O)ccc2c1
inactive: CP265 | CP266 | CP268 | CP269 | CP291 | CP297 | CP305 | CP315 | CP325

N=C(N)c1ccc2cc(OC(=O)c3ccc(N=C(N)N)cc3)ccc2c1
active: CP286 4.47 µM | CP305 4.78 µM

Cc1nc2n(c(=O)c1CCN1CCC(c3noc4cc(F)ccc34)CC1)CCCC2
inactive: CP265 | CP266 | CP268 | CP269 | CP291 | CP297 | CP305 | CP315 | CP325

O=C(OC1C[C@H]2CC[C@@H](C1)[N+]21CCCC1)C(O)(c1ccccc1)c1ccccc1 (some centres not stated)
active: CP265 3.98 µM | CP286 3.98 µM | CP305 4.26 µM

CCCCCCCCOc1ccccc1C(=O)Nc1ccc(C(=O)OCC[N+](C)(CC)CC)cc1
active: CP286 6.31 µM
